# Active and inactive are the calls of the source.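 The calls were made as follows, unless noted: active = inhibition above 20% together with a positive visual image hit; inconclusive = visual image hit but inhibition not above 20%; inactive = no visual image hit.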
# Assay: inhibitors of TNFa-induced NFkB p65 translocation, primary screen, imaging, HUVEC, MLSMR starter and 10KST1 sets (AID 438);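 also: compound added about 3h40 before a 20 min TNFalpha stimulation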;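 as to inhibition: signal is the nuclear over cytoplasmic p65 intensity ratio per well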
# Details: HUVEC TNFa-induced p65 nuclear translocation; cell count: measured here: nuclei count (cytotoxicity indicator), at 2.08 µM; inhibition: at 2 µM, stronger effect = higher value, 0% TNFa-plus-vehicle, 100% no-TNFa wells
Structure (SMILES),inhibition,cell count
COC(=O)c1ccccc1NC(=O)CC(NCc1ccccc1)C(=O)O (stereo not given),-5% (inactive),619
CCOC(=O)N1CCN(C(=O)c2ccc(CS(=O)(=O)c3c(Cl)cccc3Cl)o2)CC1,-5% (inactive),512
O=C(Cc1ccccc1)Nc1ccc(CN2CCOCC2)cc1,-5.4% (inactive),451
COc1ccc(N(CC(=O)O)S(=O)(=O)c2ccc(OC)c(OC)c2)cc1,-2.1% (inactive),501
Cc1ccc(C)c(C(=O)CC2(O)C(=O)N(C)c3ccccc32)c1 (stereo not given),0.7% (inactive),497
CCC1CCCN1Cn1cnc2c([nH]c3ccc(OC)cc32)c1=O (stereo not given),-7.6% (inactive),602
CC1Cc2nc(SCC(=O)Nc3ccc4c(c3)OCO4)n(-c3ccc(F)cc3)c(=O)c2S1 (stereo not given),-23.4% (inactive),680
CCCn1c(C)nc2c(c1=O)c1nc3ccccc3nc1n2CCc1ccccc1,-3.1% (inactive),470
CCOC(=O)C(CCc1nnc(N)s1)C(=O)OCC,-6.3% (inactive),710
CCOC(=O)c1c(N)sc(C(=O)N2CCOCC2)c1C,-11.5% (inactive),314
Cc1oc(-c2cccc(Cl)c2)nc1CN1CCC(C(=O)N2CCN(c3ccccc3F)CC2)CC1,-0.6% (inactive),780
COc1ccc(NC(=O)CN2CCN(S(=O)(=O)c3ccc(Cl)cc3)CC2)cc1,1.1% (inactive),333
O=C(CS(=O)(=O)c1cn(Cc2ccc(Cl)cc2)c2ccccc12)N1CCCC1,-3.9% (inactive),654
O=C(OCc1cc2ccccc2[nH]c1=O)c1ccco1,5.6% (inactive),234
CC1CCCCC1NC(=O)c1nn(C)c(=O)c2ccccc12 (stereo not given),0.7% (inactive),361
COc1ccccc1Oc1ccc(S(=O)(=O)N2CCOCC2)cc1S(=O)(=O)N1CCOCC1,2.9% (inactive),242
CCOC(=O)N1CCN(C(=O)CSc2ncnc3ccccc23)CC1,-1.6% (inactive),747
COC(=O)Nc1nnc(CCc2ccccc2)s1,3.2% (inactive),547
O=C(c1ccco1)N1CCN(CCCCN2C(=O)c3ccccc3C2=O)CC1,26.7% (inactive),265
Fc1ccccc1Cn1nnc2c(-n3ccnc3)ncnc21,-1.6% (inactive),573

Structure (SMILES),inhibition,cell count
N/C(=N/O)c1nc(N2CCCC2)nc(N(c2ccccc2)c2ccccc2)n1,0.4% (inactive),371
Cc1ccc(NC(=O)C2CCCN(S(=O)(=O)c3cnc[nH]3)C2)c(Br)c1 (stereo not given),10.1% (inactive),601
Cc1ccn2cc(CCNC(=O)CC(C)(C)C)nc2c1,6.4% (inactive),316
O=C1c2cccnc2C(=O)N1c1cccc(-c2nc3ccccc3o2)c1,9.1% (inactive),339
CSc1nc2c(c(=O)n1C)SC(C)C2 (stereo not given),8.7% (inactive),612
O=C(Nc1cccc2ccccc12)N1CCN(c2ccccc2)CC1,-6.4% (inactive),767
Cc1nnc(SCC(=O)NCCN2C(=O)CSC2=O)s1,2.2% (inactive),413
CN(C(=O)COc1cc(=O)n(C)c2ccccc12)c1ccc(Br)cc1,71.5% (active),389
CCOC(=O)c1c(C)oc2c1c(C(c1ccncc1)N1CCOCC1)c(O)c1ccccc12 (stereo not given),-7.9% (inactive),827
CCOC(=O)CNC(=O)CSc1nc(N)cc(N)n1,5.1% (inactive),434
CC(C)(CSc1nncn1N)NS(=O)(=O)c1ccc(Cl)cc1,-4.4% (inactive),690
O=C(CCNS(=O)(=O)c1cccs1)Nc1ccccc1F,-16.8% (inactive),714
CC(C)(C)c1nnc(NC(=O)C2CCN(c3ncccn3)CC2)s1,-9.2% (inactive),547
COc1cc(Cl)c(C)cc1NC(=O)COC(=O)c1cnc(C)cn1,3.8% (inactive),345
O=C(CN1CCN(Cc2ccc3c(c2)OCO3)CC1)Nc1ccc2c(c1)OCCO2,-3% (inactive),248
CCC(C)NC(=O)C1(C)CCC(=O)N1CCc1ccc(OC)c(OC)c1 (stereo not given),-5.7% (inactive),447
COC(=O)Cc1c(C)c2ccc(OCC(=O)N3CCOCC3)cc2oc1=O,15.7% (inactive),439
CC1=C(C(=O)Nc2ccccc2C)C2(CCCC2)C(C(N)=O)C(=O)N1 (stereo not given),0% (inactive),683
O=C(O)C1CC=CCC1C(=O)Nc1ccc(S(=O)(=O)N2CCCc3ccccc32)cc1 (stereo not given),-7.5% (inactive),335
CCCC(=O)Nc1ccccc1-c1nnn(CC(=O)Nc2ccc(OC)cc2)n1,21.5% (inactive),674

# Assay: reduction of polyQ htt aggregates in cells – imaging, exon1htt(103Q)mCFP cells, high-content imaging, primary screen (AID 483;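 active = visual image review flags a hit and inhibition of aggregation exceeds 20%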;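 also: compound exposure lasted 3 days before fixation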;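 as to nuclei count: percent of the per-plate median nuclei count of sample wells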)
# Details: exon1htt(103Q)mCFP cell line, aggregate imaging, at 2 µM; inhibition of aggregation: stronger effect = higher value; nuclei count: measured here: cell count, toxicity
Structure (SMILES),nuclei count [%],inhibition of aggregation
COC(=O)c1ccccc1NC(=O)CC(NCc1ccccc1)C(=O)O (stereo not given),124,-34.3% (inactive)
CCOC(=O)N1CCN(C(=O)c2ccc(CS(=O)(=O)c3c(Cl)cccc3Cl)o2)CC1,102,2.1% (inactive)
O=C(Cc1ccccc1)Nc1ccc(CN2CCOCC2)cc1,104,-17.1% (inactive)
COc1ccc(N(CC(=O)O)S(=O)(=O)c2ccc(OC)c(OC)c2)cc1,99,-12.1% (inactive)
Cc1ccc(C)c(C(=O)CC2(O)C(=O)N(C)c3ccccc32)c1 (stereo not given),106,-18% (inactive)
CCC1CCCN1Cn1cnc2c([nH]c3ccc(OC)cc32)c1=O (stereo not given),108,3.4% (inactive)
CC1Cc2nc(SCC(=O)Nc3ccc4c(c3)OCO4)n(-c3ccc(F)cc3)c(=O)c2S1 (stereo not given),102,-2.5% (inactive)
CCCn1c(C)nc2c(c1=O)c1nc3ccccc3nc1n2CCc1ccccc1,100,6.9% (inactive)
CCOC(=O)C(CCc1nnc(N)s1)C(=O)OCC,105,3.1% (inactive)
CCOC(=O)c1c(N)sc(C(=O)N2CCOCC2)c1C,103,12.2% (inactive)
Cc1oc(-c2cccc(Cl)c2)nc1CN1CCC(C(=O)N2CCN(c3ccccc3F)CC2)CC1,77.7,-4% (inactive)
COc1ccc(NC(=O)CN2CCN(S(=O)(=O)c3ccc(Cl)cc3)CC2)cc1,123,17.3% (inactive)
O=C(CS(=O)(=O)c1cn(Cc2ccc(Cl)cc2)c2ccccc12)N1CCCC1,116,-11.8% (inactive)
O=C(OCc1cc2ccccc2[nH]c1=O)c1ccco1,87.3,1.7% (inactive)
CC1CCCCC1NC(=O)c1nn(C)c(=O)c2ccccc12 (stereo not given),105,0.4% (inactive)
COc1ccccc1Oc1ccc(S(=O)(=O)N2CCOCC2)cc1S(=O)(=O)N1CCOCC1,106,24.3% (inactive)
CCOC(=O)N1CCN(C(=O)CSc2ncnc3ccccc23)CC1,120,-8.8% (inactive)
COC(=O)Nc1nnc(CCc2ccccc2)s1,107,2.7% (inactive)
O=C(c1ccco1)N1CCN(CCCCN2C(=O)c3ccccc3C2=O)CC1,89.1,16% (inactive)
Fc1ccccc1Cn1nnc2c(-n3ccnc3)ncnc21,103,-7.5% (inactive)

Structure (SMILES),nuclei count [%],inhibition of aggregation
N/C(=N/O)c1nc(N2CCCC2)nc(N(c2ccccc2)c2ccccc2)n1,90.7,-18.1% (inactive)
Cc1ccc(NC(=O)C2CCCN(S(=O)(=O)c3cnc[nH]3)C2)c(Br)c1 (stereo not given),82.3,-33.6% (inactive)
Cc1ccn2cc(CCNC(=O)CC(C)(C)C)nc2c1,95.6,-9.1% (inactive)
O=C1c2cccnc2C(=O)N1c1cccc(-c2nc3ccccc3o2)c1,84,28.9% (inactive)
CSc1nc2c(c(=O)n1C)SC(C)C2 (stereo not given),111,-10.1% (inactive)
O=C(Nc1cccc2ccccc12)N1CCN(c2ccccc2)CC1,94.9,26.6% (inactive)
Cc1nnc(SCC(=O)NCCN2C(=O)CSC2=O)s1,65.4,19.8% (inactive)
CN(C(=O)COc1cc(=O)n(C)c2ccccc12)c1ccc(Br)cc1,104,2.9% (inactive)
CCOC(=O)c1c(C)oc2c1c(C(c1ccncc1)N1CCOCC1)c(O)c1ccccc12 (stereo not given),101,-6.4% (inactive)
CCOC(=O)CNC(=O)CSc1nc(N)cc(N)n1,106,-0.1% (inactive)
CC(C)(CSc1nncn1N)NS(=O)(=O)c1ccc(Cl)cc1,58.2,11.7% (inactive)
O=C(CCNS(=O)(=O)c1cccs1)Nc1ccccc1F,102,-2.2% (inactive)
CC(C)(C)c1nnc(NC(=O)C2CCN(c3ncccn3)CC2)s1,106,-2.6% (inactive)
COc1cc(Cl)c(C)cc1NC(=O)COC(=O)c1cnc(C)cn1,95.2,16.5% (inactive)
O=C(CN1CCN(Cc2ccc3c(c2)OCO3)CC1)Nc1ccc2c(c1)OCCO2,75.7,2.7% (inactive)
CCC(C)NC(=O)C1(C)CCC(=O)N1CCc1ccc(OC)c(OC)c1 (stereo not given),105,-2.3% (inactive)
COC(=O)Cc1c(C)c2ccc(OCC(=O)N3CCOCC3)cc2oc1=O,113,7.7% (inactive)
CC1=C(C(=O)Nc2ccccc2C)C2(CCCC2)C(C(N)=O)C(=O)N1 (stereo not given),99,-25.1% (inactive)
O=C(O)C1CC=CCC1C(=O)Nc1ccc(S(=O)(=O)N2CCCc3ccccc32)cc1 (stereo not given),92.3,-17.2% (inactive)
CCCC(=O)Nc1ccccc1-c1nnn(CC(=O)Nc2ccc(OC)cc2)n1,115,-11.7% (inactive)

# Reference: PubChem BioAssay
